# According to PubChem BioAssay (NCATS):
# Results filed as inconclusive are left out. Calls of active or inactive are those of the source. Calls come from the whole dose curve; as a rule, active = well fitted cell-killing curve with a large enough effect; inconclusive = small, poorly fitted or top-dose-only effect; inactive = flat fitted curve, though single readings scatter.
# Assay: Cell Viability - LYMP1-002 - Assay at 40 hr (AID 994);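 note: 0% = DMSO only and full inhibition = 92 µM tetraoctylammonium bromide; nearly all actives have a fitted effect of over 60% in size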
# Conditions: LYMP1-002 lymphoblastoid cell viability; series mostly up to 92.2 µM; viability change, negative = cytotoxic: at the top concentration
# Excerpt: NIH Chemical Genomics Center [NCGC]
# NIH Molecular Libraries Screening Centers Network [MLSCN]
# National Institutes of Environmental Health Sciences [NIEHS]
# National Toxicology Program [NTP]
# We have developed a 1536-well cell-based assay for quantitative high throughput screening (qHTS) against a number of cell lines to determine in vitro cytotoxicity of small molecules. This particular assay uses a human lymphoblastoid cell line (LYMP1-002) purchased from Coriell Institute for Medical Research.
# NCGC Assay Protocol Summary:
# The CellTiter-Glo luminescent cell viability assay (Promega) is a homogeneous method to measure the number of viable cells in culture. The end point readout of this assay is based on quantitation of intracellular ATP, an indicator of metabolic activity, using the luciferase reaction. Luciferase catalyzes the oxidation of beetle Luciferin to oxyluciferin and light in the presence of ATP. The luminescent signal is proportional to amount of ATP present.
# Using the CellTiter-Glo luminescent cell viability assay, the amount of cellular ATP was measured in the lymphoblastoid cell line with complete culture medium following compound treatment for 40 hours. The assay was performed in opaque white Kalypsys 1536-well plates. In the screen, tetraoctylammonium bromide was used as positive control. Library compounds were measured for their ability to cause acute toxicity in the cell line, as reflected by a decrease in intracellular ATP levels, in a concentration-dependent manner. […] AC50 values were determined from concentration-response data modeled with the standard Hill equation.
# qHTS protocol for CellTiter Glo lymphoblastoid cellular assay
# [Step] [Parameter] [Value] [Description]
# 1. Reagent; 5 uL; 2500 lymphoblastoid cells/well
# 2. Time; 5 hr; 37 C incubation
# 4. Controls; 23 nL; Tetraoctylammonium bromide 6.4pM to 92 uM
# 5. Time; 40 hr; 37 C incubation
# 6. Reagent; 5 uL; CellTiter Glo reagent
# 7. Time; 30 min; Room Temperature
# 8. Detection; Luminescence; Viewlux plate reader
# Keywords: cell viability, cytotoxicity, lymphoblastoid cell line, luminescence, NTPHTS, NTPHTS_NCGC, NIEHS, DSSTox, MLSMR, MLSCN, NIH Roadmap, qHTS, NCGC
row,SMILES,"viability change, negative = cytotoxic"
1,O=C(O)c1ccccc1C(=O)O,-5.05% (inactive)
2,Oc1c(Cl)ccc(Cl)c1Cl,-11.1% (inactive)
3,O=Cc1ccccc1Cl,-2.24% (inactive)
4,Nc1ccccc1S(=O)(=O)O,-6.44% (inactive)
5,O=[N+]([O-])c1ccc(Cl)cc1Cl,-2.01% (inactive)
6,CCOc1cccc(N)c1,-9.14% (inactive)
7,NCCCCCCN,-4.71% (inactive)
8,CC(=O)c1cc(C)oc1C,-1.31% (inactive)
9,CC(=O)Nc1ccccc1C,-2.23% (inactive)
10,CC(=O)c1nccs1,-1.03% (inactive)
11,CCCCC(C=O)CC (stereo not given),-2.56% (inactive)
12,Cc1ccccc1C(N)=O,1.67% (inactive)
13,Cc1c(C(=O)O)cccc1[N+](=O)[O-],-6.03% (inactive)
14,Nc1nc2ccccc2[nH]1,-11.7% (inactive)
15,Nc1ccc([N+](=O)[O-])c(N)c1,-6.69% (inactive)
16,CC(N)CN (stereo not given),-1.07% (inactive)
17,C/C(C=O)=C/c1ccccc1,-9.49% (inactive)
18,COC(=O)CCC(=O)OC,6.65% (inactive)
19,CCOCCOCC,1.76% (inactive)
20,Clc1ccc(Cl)c(Cl)c1Cl,-3.1% (inactive)

row,SMILES,"viability change, negative = cytotoxic"
1,N#Cc1ccccc1,1.25% (inactive)
2,Nc1cccc([N+](=O)[O-])c1,0.417% (inactive)
3,COC(=O)CC#N,-5.67% (inactive)
4,CCCCC(CC)CO (stereo not given),0.19% (inactive)
5,C/C=C(/C)C#N,-21.2% (inactive)
6,CCOc1ccc(NC(C)=O)cc1N,-0.282% (inactive)
7,COc1ccc(OC)cc1,5.4% (inactive)
8,Cc1ccc2oc(=O)ccc2c1,-5.44% (inactive)
9,Cc1ccc(Cl)cc1,-6.29% (inactive)
10,CCN(C(=O)N(CC)c1ccccc1)c1ccccc1,-6.71% (inactive)
11,Cc1cccc([N+](=O)[O-])c1C(=O)O,1.31% (inactive)
12,CCCCC(CC)C(=O)O (stereo not given),2.22% (inactive)
13,CC(CCl)OC(C)CCl (stereo not given),-2.28% (inactive)
14,C=C(C)C(=O)OCC(C)C,-6.43% (inactive)
15,NC=O,1.63% (inactive)
16,CC(O)CC(C)O (stereo not given),6.9% (inactive)
17,CCC(C)=O,-1.55% (inactive)
18,CC(C)=C1CCC(C)CC1=O (stereo not given),-1.28% (inactive)
19,COC(=O)CCCC(=O)OC,5.61% (inactive)
20,Nc1nc(CC(=O)O)cs1,-6.16% (inactive)
